Values joined by “and” are separate entries in the source; they are usually repeats but may differ in a detail not shown here. Equal values may be shown once. This is part of a sample that, as a whole, favours compounds with a hit. Of some 79,000 tested, about 15% had one in any assay. A structure can be active in one record and inactive in another. Active and inactive are the calls of the source. Cut-off read from the data, not from the text of the source: active = growth inhibition above about 70%; inactive = the rest.
How the values were obtained:
[1] = NCI Yeast Anticancer Drug Screen. Data for the rad52 strain (AID 147);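 note: 0% = growth of vehicle-treated control cultures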; conditions: S. cerevisiae rad52 mutant growth inhibition, stronger effect = higher value
Outline: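 Measured: yeast growth inhibition. System: strain with a defined DNA damage repair alteration. Reference: vehicle-treated control cultures.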

[2] = NCI Yeast Anticancer Drug Screen. Data for the wt1 strain (AID 149);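 note: 0% = growth of vehicle-treated wt1 cultures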; conditions: S. cerevisiae wt1 strain (SPY 50644) growth inhibition, stronger effect = higher value
Outline: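 Readout: yeast growth inhibition, normalised to vehicle controls, in the wt1 strain exposed to test compounds.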

[3] = NCI Yeast Anticancer Drug Screen. Data for the rad50EPP+ strain (AID 151);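 note: 0% = growth of vehicle-treated control cultures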; conditions: S. cerevisiae rad50 mutant strain, stronger effect = higher value
Outline: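 One strain with a rad50 alteration (rad50EPP+) was compound-treated, its growth then compared to that of vehicle controls.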

[4] = NCI Yeast Anticancer Drug Screen. Data for the rad50 strain (AID 155);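 note: 0% = growth of vehicle-only cultures of the same strain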; conditions: S. cerevisiae rad50 strain growth inhibition, stronger effect = higher value
Outline: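 Compounds were tested on a yeast strain with an engineered DNA damage repair alteration; the reported value is growth inhibition normalised to vehicle treatment.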

[5] = NCI Yeast Anticancer Drug Screen. Data for the mec2-1 strain (AID 157); conditions: S. cerevisiae mec2-1 strain, stronger effect = higher value
Outline: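 Test agents were screened against the mec2-1 yeast strain, with defined DNA repair or cell cycle alteration. Growth was scored as inhibition against vehicle-only controls.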

[6] = NCI Yeast Anticancer Drug Screen. Data for the rad14 strain (AID 159);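 note: 0% = growth of vehicle-treated control cultures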; conditions: S. cerevisiae rad14 strain growth inhibition, stronger effect = higher value
Outline: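 Compound-treated yeast with a defined DNA-repair lesion; growth inhibition normalised to vehicle-treated cultures.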

[7] = NCI Yeast Anticancer Drug Screen. Data for the CLN2oe strain (AID 163);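 note: 0% = growth of vehicle-only control cultures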; conditions: S. cerevisiae CLN2oe strain, stronger effect = higher value
Outline: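 Here, growth inhibition in a cell-cycle-altered yeast strain after compound exposure was quantified against vehicle control growth.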

[8] = NCI Yeast Anticancer Drug Screen. Data for the cln2 rad14 strain (AID 165);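 note: 0% = growth equal to vehicle treated cultures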; conditions: S. cerevisiae cln2 rad14 strain, stronger effect = higher value
Outline: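 Growth of compound-exposed yeast (cln2 rad14 genotype) measured and expressed as inhibition relative to vehicle.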

[9] = NCI Yeast Anticancer Drug Screen. Data for the bub3 strain (AID 167); conditions: S. cerevisiae bub3 mutant strain, stronger effect = higher value
Outline: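 Growth of a checkpoint-deficient yeast mutant is measured after compound exposure. Values represent inhibition relative to vehicle.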

[10] = NCI Yeast Anticancer Drug Screen. Data for the wt2 strain (AID 169);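 note: 0% = growth of vehicle-treated yeast cultures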; conditions: S. cerevisiae wt2 strain growth inhibition, stronger effect = higher value
Outline: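 Genetically defined yeast strains from a DNA-repair/cell-cycle panel were used. Compound-exposed yeast growth was measured, and the inhibition was calculated relative to vehicle treatment.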

[11] = NCI Yeast Anticancer Drug Screen. Data for the mlh1 strain (AID 171);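 note: 0% = growth of vehicle-treated control cultures of the same strain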; conditions: S. cerevisiae mlh1 strain growth inhibition, stronger effect = higher value
Outline: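 Here the genetically defined yeast mutant is grown with each compound, and the extent to which its growth falls below that of vehicle-exposed cells is reported.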

[12] = NCI Yeast Anticancer Drug Screen. Data for the sgs1 strain (AID 173);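 note: 0% = growth of vehicle-only control cultures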; conditions: S. cerevisiae sgs1 mutant, stronger effect = higher value
Outline: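 Relative growth inhibition, referenced to vehicle, was determined in a yeast strain with a defined alteration affecting DNA damage repair or cell cycle control after compound exposure.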

[13] = NCI Yeast Anticancer Drug Screen. Data for the mlh1 rad18 strain (AID 175); conditions: S. cerevisiae mlh1 rad18 strain growth inhibition, stronger effect = higher value
Outline: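 In this whole-cell yeast screen, a strain with altered DNA damage repair is challenged with compound, and its growth is measured against matched vehicle-treated controls.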

[14] = NCI Yeast Anticancer Drug Screen. Data for the rad18 strain (AID 177); conditions: S. cerevisiae rad18 mutant growth inhibition, stronger effect = higher value
Outline: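 Screen uses a yeast strain with a defined lesion in DNA damage repair; compound effect is read as loss of growth compared to untreated vehicle cultures.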

[15] = NCI Yeast Anticancer Drug Screen. Data for the mgt1 strain (AID 153); conditions: S. cerevisiae mgt1 mutant growth inhibition, stronger effect = higher value
Outline: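 After exposure of the mgt1 yeast mutant to compound, growth was measured and reported as inhibition compared with vehicle controls.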

[16] = NCI Yeast Anticancer Drug Screen. Data for the sgs1 mgt1 strain (AID 161);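 note: 0% = growth of cultures given vehicle only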; conditions: S. cerevisiae sgs1 mgt1 strain, stronger effect = higher value
Outline: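 Genetically altered yeast, compound exposure, growth inhibition relative to vehicle.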

[17] = at 5.0 µM (retest, dose inferred, filed as 0.5)
[18] = at 50.0 µM (retest, dose inferred, filed as 5.0)

Measured: growth inhibition

COc1oc(C(=O)NC2CCCCC2)c(-c2ccc(Cl)cc2)c1S(=O)(=O)c1ccccc1
active: [1]; at 33.0 µM 87% | [1]; at 100.0 µM 84% | [2]; at 33.0 µM 91% | [2]; at 100.0 µM 87% | [4]; at 33.0 µM 83% | [4]; [18] 92% | [4]; at 50.0 µM 75.1% | [4]; at 100.0 µM 78% | [5]; at 11.0 µM 70% | [5]; at 33.0 µM 92% | [5]; [18] 91% | [5]; at 50.0 µM 78.8% | [5]; at 100.0 µM 88% | [6]; at 33.0 µM 82% | [6]; at 100.0 µM 74% | [7]; at 33.0 µM 91% | [7]; at 100.0 µM 83% | [8]; [18] 87% | [8]; at 50.0 µM 76.9% | [9]; at 33.0 µM 90% | [9]; [18] 88% | [9]; at 50.0 µM 72.5% | [9]; at 100.0 µM 84% | [10]; at 11.0 µM 89% | [10]; at 33.0 µM 91% | [10]; at 100.0 µM 82% | [11]; at 33.0 µM 84% | [11]; at 100.0 µM 81% | [12]; at 33.0 µM 89% | [12]; at 100.0 µM 84% | [13]; [18] 84% | [14]; at 33.0 µM 85% | [14]; at 100.0 µM 80%
inactive: [1]; at 1.2 µM -5% | [1]; at 3.7 µM 7% | [1]; at 11.0 µM 56% | [2]; at 1.2 µM -19% | [2]; at 3.7 µM -5% | [2]; at 11.0 µM 68% | [3]; at 1.2 µM -22% | [3]; at 3.7 µM -19% | [3]; at 11.0 µM -18% | [3]; at 33.0 µM -5% | [3]; at 100.0 µM -11% | [4]; at 1.2 µM -29% | [4]; at 3.7 µM -2% | [4]; [17] 64% | [4]; at 11.0 µM 48% | [5]; at 1.2 µM 1% | [5]; at 3.7 µM 3% | [5]; [17] 22% | [6]; at 1.2 µM -22% | [6]; at 3.7 µM -17% | [6]; at 11.0 µM 23% | [7]; at 1.2 µM -1% | [7]; at 3.7 µM 0% | [7]; at 11.0 µM 30% | [8]; [17] 15% | [9]; at 1.2 µM -18% | [9]; at 3.7 µM -25% | [9]; [17] 8% | [9]; at 11.0 µM 47% | [10]; at 1.2 µM -1% | [10]; at 3.7 µM 22% | [11]; at 1.2 µM -20% | [11]; at 3.7 µM -7% | [11]; at 11.0 µM 41% | [12]; at 1.2 µM -4% | [12]; at 3.7 µM -1% | [12]; at 11.0 µM 52% | [13]; [17] 16% | [13]; at 50.0 µM 45.4% | [14]; at 1.2 µM -6% | [14]; at 3.7 µM -1% | [14]; at 11.0 µM 46%

CN(C)CCOC1(Cc2ccc(F)cc2)CCC(C(C)(C)C)CC1 (stereo not drawn)
inactive: [1]; at 1.2 µM 8% | [1]; at 3.7 µM 5% | [1]; at 11.0 µM -4% | [1]; at 33.0 µM 7% | [2]; at 1.2 µM 10% | [2]; at 3.7 µM 6% | [2]; at 11.0 µM -11% | [2]; at 33.0 µM -5% | [15]; at 1.2 µM 18% | [15]; at 3.7 µM 8% | [15]; at 11.0 µM 20% | [15]; at 33.0 µM 53% | [4]; at 1.2 µM -10% | [4]; at 3.7 µM 6% | [4]; [17] 4% and -18% | [4]; at 11.0 µM 14% | [4]; at 33.0 µM 53% | [5]; at 1.2 µM -12% | [5]; at 3.7 µM -10% | [5]; [17] -12% and -13% | [5]; at 11.0 µM -8% | [5]; at 33.0 µM 19% | [6]; at 1.2 µM 6% | [6]; at 3.7 µM 7% | [6]; at 11.0 µM 10% | [6]; at 33.0 µM 66% | [16]; [17] -1% and -5% | [7]; at 1.2 µM -5% | [7]; at 3.7 µM -5% | [7]; at 11.0 µM -5% | [7]; at 33.0 µM -2% | [8]; [17] 17% and -22% | [8]; [18] 34% and 51% | [9]; at 1.2 µM -4% | [9]; at 3.7 µM -4% | [9]; [17] 10% and -19% | [9]; at 11.0 µM -1% | [9]; at 33.0 µM 7% | [10]; at 1.2 µM 1% | [10]; at 3.7 µM -1% | [10]; at 11.0 µM -1% | [10]; at 33.0 µM 16% | [11]; at 1.2 µM 2% | [11]; at 3.7 µM 7% | [11]; at 11.0 µM 11% | [11]; at 33.0 µM 58% | [12]; at 1.2 µM 32% | [12]; at 3.7 µM 16% | [12]; at 11.0 µM 18% | [12]; at 33.0 µM 56% | [13]; [17] 7% and -11% | [14]; at 1.2 µM -9% | [14]; at 3.7 µM -23% | [14]; at 11.0 µM -2% | [14]; at 33.0 µM 18%
56% (inactive) and 99% (active): [9]; [18]
38.3% (inactive) and 99.1% (active): [4]; at 50.0 µM
-1% (inactive) and 92% (active): [5]; [18]
active: [1]; at 100.0 µM 98% | [2]; at 100.0 µM 95% | [15]; at 100.0 µM 98% | [4]; at 100.0 µM 97% | [5]; at 100.0 µM 98% | [6]; at 100.0 µM 98% | [16]; [18] 75% and 83% | [16]; at 50.0 µM 92.8% and 99.1% | [7]; at 100.0 µM 98% | [9]; at 100.0 µM 98% | [10]; at 100.0 µM 99% | [11]; at 100.0 µM 98% | [12]; at 100.0 µM 99% | [13]; [18] 94% and 99% | [13]; at 50.0 µM 97.8% and 99.3% | [14]; at 100.0 µM 98%
46.3% (inactive) and 99.2% (active): [9]; at 50.0 µM
15.3% (inactive) and 99.3% (active): [8]; at 50.0 µM
18.8% (inactive) and 99.2% (active): [5]; at 50.0 µM
65% (inactive) and 92% (active): [4]; [18]
